We go through 37 compounds from PubChem BioAssay (Tox21).

Records with an inconclusive call do not appear. Activity calls are given as the source filed them. Unless noted, calls come from the whole dose curve; as a rule, active = well fitted curve in the direction sought with a large enough effect in the repeat runs; inconclusive = weak or mixed curves; inactive = no such curve, though single readings can be large; an effect the other way counts as inactive or inconclusive.
% is set by controls: 0 for no effect and ±100 for the full control effect.

The first experiment in a line: qHTS assay to identify small molecule agonists of H2AX - cell viability counter screen (AID 1224847; calls by dose curve;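 note: wild-type CHO-K1 cells; top concentration of the series differs between compounds; nearly all actives have a fitted effect of over 30% in size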). Conditions: CHO-K1 viability, CellTiter-Glo luminescence, 3 h; series mostly up to 154 µM; activity change, negative = cytotoxicity: at the top concentration. The procedure, abridged: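 Counter-screen for viability: CellTiter-Glo ATP luminescence read after 3 h compound treatment (15-point titration, 0.76% DMSO final) of CHO-K1 cells at 37C, with 30 min room-temperature reagent incubation.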
Turning to `CC1=CC(=O)CCC1`, the “activity change, negative = cytotoxicity” value was 9.11% (inactive).

For `NC(CS)C(=O)O` (stereo not given), the “activity change, negative = cytotoxicity” value is 3.71% [at 70.9 µM] (inactive).

As for `CCc1cc(S(=O)(=O)O)c2cc(C(C)C)cccc1-2`, the “activity change, negative = cytotoxicity” value was -3.98% [at 70.9 µM] (inactive).

In the case of `CCCCCCCCN(C)CCCCCCCC`, the “activity change, negative = cytotoxicity” value is -1.34% (inactive).

As for `CCCOc1ccccc1-c1nc2n[nH]nc2c(=O)[nH]1`, the “activity change, negative = cytotoxicity” value is 0.522% [at 70.9 µM] (inactive).

Turning to `CC(C)c1ccc2oc3nc(N)c(C(=O)O)cc3c(=O)c2c1`, the “activity change, negative = cytotoxicity” value is -1.26% [at 70.9 µM] (inactive).

For the compound `CN(C)CCn1nnnc1SCC1=C(C(=O)O)N2C(=O)[C@@H](NC(=O)Cc3csc(N)n3)[C@H]2SC1`, the “activity change, negative = cytotoxicity” value was 3.08% [at 70.9 µM] (inactive).

As to `NS(=O)(=O)c1cc2c(cc1C(F)(F)F)NC(Cc1ccccc1)NS2(=O)=O` (stereo not given), the “activity change, negative = cytotoxicity” value was 0.0858% [at 70.9 µM] (inactive).

On to `COc1ccc(NC(C)=O)cc1`, for which the “activity change, negative = cytotoxicity” value was 0.53% (inactive).

For `CCN(CC)S(=O)(=O)c1ccc(C(=O)O)cc1`, the “activity change, negative = cytotoxicity” value was -0.172% [at 70.9 µM] (inactive).

In the case of `O=C1OC(=O)c2cc([N+](=O)[O-])ccc21`, the “activity change, negative = cytotoxicity” value is 0.395% (inactive).

As for `CNc1ncnc2nc[nH]c12`, the “activity change, negative = cytotoxicity” value was 3.03% (inactive).

Take `CCCCC=O`: the “activity change, negative = cytotoxicity” value is 0.735% (inactive).

For `N#CC1(O)CCCCC1`, the “activity change, negative = cytotoxicity” value is -0.797% (inactive).

Turning to `Nc1nc2c(ncn2CCC(CO)CO)c(=O)[nH]1`, the “activity change, negative = cytotoxicity” value was -0.583% [at 70.9 µM] (inactive).

`CC(C)(C)OC(=O)N1C[C@@H](F)C[C@H]1C(=O)O`: the “activity change, negative = cytotoxicity” value was 1.27% (inactive).

For the compound `COc1ccc(COC=O)cc1`, the “activity change, negative = cytotoxicity” value is 0.174% (inactive).

`CC(C)(C)C(=O)/C=C/c1ccc(Cl)cc1`: the “activity change, negative = cytotoxicity” value is -9.73% (inactive).

Take `O=C(O)CCNC(=O)c1ccc(N=Nc2ccc(O)c(C(=O)O)c2)cc1`: the “activity change, negative = cytotoxicity” value is 3.56% [at 70.9 µM] (inactive).

Take `CCCC(=O)O[C@]1(C(=O)CCl)[C@@H](C)C[C@H]2[C@@H]3CCC4=CC(=O)C=C[C@]4(C)[C@@]3(F)C(=O)C[C@@]21C`: the “activity change, negative = cytotoxicity” value was -0.0583% [at 70.9 µM] (inactive).

With `CC1=CC(C)C(C=O)C(C)C1` (stereo not given), the “activity change, negative = cytotoxicity” value is -0.0494% (inactive).

On to `CN(C)CCOC(c1ccc(Cl)cc1)c1ccccn1` (stereo not given), for which the “activity change, negative = cytotoxicity” value was -0.478% [at 70.9 µM] (inactive).

As to `CCCC(C)CO` (stereo not given), the “activity change, negative = cytotoxicity” value was 0.573% (inactive).

Regarding `CC(C)COC(=O)C(C)C`, the “activity change, negative = cytotoxicity” value was 1.93% (inactive).

Another experiment is described as follows: qHTS assay to identify small molecule antagonists of the estrogen related receptor (ERR) signaling pathway from Tox21 library (AID 1224848). Note: nearly all actives have a fitted effect of over 50% in size. Conditions: ERR reporter cell line, luciferase antagonist mode, 18 h; series mostly up to 92.4 µM; activity, negative = inhibition: at the top concentration. Summed up:
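ERR cell line, 2,000 cells/well. 6 h settle, then compound (DMSO) added; 18 h at 37 C; ONE-Glo luminescence after 30 min RT.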
As to `CCCCCCCCN(C)CCCCCCCC`, the “activity, negative = inhibition” value was 8.2% (inactive).

As for `CC(C)c1ccc2oc3nc(N)c(C(=O)O)cc3c(=O)c2c1`, the “activity, negative = inhibition” value is 167% [at 42.5 µM] (inactive).

For the compound `CC(C)CCCC(C)NCCC(C)C` (stereo not given), the “activity, negative = inhibition” value was 2.17% [at 42.5 µM] (inactive).

With `CCCCC1CCCCC(=O)O1` (stereo not given), the “activity, negative = inhibition” value was 1.47% (inactive).

For `CNc1ncnc2nc[nH]c12`, the “activity, negative = inhibition” value is 2.77% (inactive).

Take `N#CC1(O)CCCCC1`: the “activity, negative = inhibition” value is 10.8% (inactive).

Turning to `COC(=O)c1ccc(C(=O)OC)c(C(=O)OC)c1`, the “activity, negative = inhibition” value is -0.849% (inactive).

As to `CC(C)c1cccc(O)c1`, the “activity, negative = inhibition” value was -0.847% (inactive).

Turning to `Nc1nc2c(ncn2CCC(CO)CO)c(=O)[nH]1`, the “activity, negative = inhibition” value is -3.52% [at 42.5 µM] (inactive).

`COc1ccc(COC=O)cc1`: the “activity, negative = inhibition” value is -1.43% (inactive).

On to `CC(C)(C)C(=O)/C=C/c1ccc(Cl)cc1`, for which the “activity, negative = inhibition” value is 2.02% (inactive).

Consider `C[C@H]1O[C@@H](n2cc(F)c(=O)[nH]c2=O)[C@H](O)[C@@H]1O`, for which the “activity, negative = inhibition” value was 3.48% [at 42.5 µM] (inactive).

Consider `CC1(C)SC(C)(C)SC(C)(C)S1`, for which the “activity, negative = inhibition” value was -11.7% (inactive).

Regarding `CC(C)COC(=O)C(C)C`, the “activity, negative = inhibition” value is 12.7% (inactive).

Another experiment in a line: qHTS assay to identify small molecule agonists of the estrogen related receptor (ERR) signaling pathway from Tox21 library (AID 1224849; calls by dose curve; note: nearly all actives have a fitted effect of over 15% in size). The following applies: ERR reporter cell line, ONE-Glo luciferase, 18 h; at 92.4 µM (top of the series) unless noted. Summed up:
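Luminescent agonist read-out (One-Glo, 30-minute room-temperature incubation) following 18-hour compound treatment at 37 C of the ERR cell line, which had been plated 6 hours before dosing.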
For `CCCCCCCCN(C)CCCCCCCC`, the activity change, positive = activation was 18.3% (inactive).

Take `CC(C)c1ccc2oc3nc(N)c(C(=O)O)cc3c(=O)c2c1`: the activity change, positive = activation was 105% [at 42.5 µM] (active).

As for `Cc1c(F)cc2c(=O)c(C(=O)O)cn3c2c1CCC3C` (stereo not given), the activity change, positive = activation is -37.3% [at 42.5 µM] (inactive).

In the case of `CC(C)CCCC(C)NCCC(C)C` (stereo not given), the activity change, positive = activation is 1.21% [at 42.5 µM] (inactive).

For `CCCCC1CCCCC(=O)O1` (stereo not given), the activity change, positive = activation is 0.974% (inactive).

On to `CNc1ncnc2nc[nH]c12`, for which the activity change, positive = activation was 1.91% (inactive).

`COC(=O)c1ccc(C(=O)OC)c(C(=O)OC)c1`: the activity change, positive = activation was -1.41% (inactive).

As to `CC(C)c1cccc(O)c1`, the activity change, positive = activation was 1.69% (inactive).

With `C[C@H]1O[C@@H](n2cc(F)c(=O)[nH]c2=O)[C@H](O)[C@@H]1O`, the activity change, positive = activation is 2.35% [at 42.5 µM] (inactive).

With `CC1(C)SC(C)(C)SC(C)(C)S1`, the activity change, positive = activation was -8.06% (inactive).

Another experiment in a line: qHTS RealTime-Glo MT Cell Viability Assay in HepG2 cells - 24 hour (AID 1224867). Note: nearly all actives have a fitted effect of over 50% in size. The following applies: RealTime-Glo luminescence; series mostly up to 76.8 µM; activity change, negative = cytotoxicity: at the top concentration. Summed up: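 Compound treatment began 5 h after plating HepG2 cells (600/well) with NanoLuc luciferase and prosubstrate. Plates stayed at 37 C for 40 h; luminescence was captured at six time points, 0 h through 40 h.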
Take `CC1=CC(=O)CCC1`: the “activity change, negative = cytotoxicity” value is 0.896% (inactive).

On to `NC(CS)C(=O)O` (stereo not given), for which the “activity change, negative = cytotoxicity” value is 1.35% [at 35.3 µM] (inactive).

On to `CCc1cc(S(=O)(=O)O)c2cc(C(C)C)cccc1-2`, for which the “activity change, negative = cytotoxicity” value is 2.4% [at 35.3 µM] (inactive).

Regarding `CCCCCCCCN(C)CCCCCCCC`, the “activity change, negative = cytotoxicity” value is 0.215% (inactive).

On to `CCCOc1ccccc1-c1nc2n[nH]nc2c(=O)[nH]1`, for which the “activity change, negative = cytotoxicity” value is 0.604% [at 35.3 µM] (inactive).

Turning to `CC(C)c1ccc2oc3nc(N)c(C(=O)O)cc3c(=O)c2c1`, the “activity change, negative = cytotoxicity” value was 3.86% [at 35.3 µM] (inactive).

For `CN(C)CCn1nnnc1SCC1=C(C(=O)O)N2C(=O)[C@@H](NC(=O)Cc3csc(N)n3)[C@H]2SC1`, the “activity change, negative = cytotoxicity” value is 7.09% [at 35.3 µM] (inactive).

On to `NS(=O)(=O)c1cc2c(cc1C(F)(F)F)NC(Cc1ccccc1)NS2(=O)=O` (stereo not given), for which the “activity change, negative = cytotoxicity” value is 3.2% [at 35.3 µM] (inactive).

Turning to `COc1ccc(NC(C)=O)cc1`, the “activity change, negative = cytotoxicity” value was 0.382% (inactive).

Regarding `Cc1c(F)cc2c(=O)c(C(=O)O)cn3c2c1CCC3C` (stereo not given), the “activity change, negative = cytotoxicity” value is 0.491% [at 35.3 µM] (inactive).

As to `CCCCCCC(CCCCCCCCCCC(=O)OCC(COC(C)=O)OC(C)=O)OC(C)=O` (stereo not given), the “activity change, negative = cytotoxicity” value is -3.74% [at 35.3 µM] (inactive).

In the case of `CCN(CC)S(=O)(=O)c1ccc(C(=O)O)cc1`, the “activity change, negative = cytotoxicity” value is -0.88% [at 35.3 µM] (inactive).

In the case of `C=C(C)C(=O)OCCCCCCCCCCCCCCCCCC`, the activity change, negative = cytotoxicity is 4.54% [at 15.8 µM] (inactive).

As for `Nc1cc(N)cc(C(=O)O)c1`, the “activity change, negative = cytotoxicity” value is 1.22% (inactive).

On to `CC(C)CCCC(C)NCCC(C)C` (stereo not given), for which the “activity change, negative = cytotoxicity” value is 0.274% [at 35.3 µM] (inactive).

`CCCCC1CCCCC(=O)O1` (stereo not given): the “activity change, negative = cytotoxicity” value is -0.33% (inactive).

With `O=C1OC(=O)c2cc([N+](=O)[O-])ccc21`, the “activity change, negative = cytotoxicity” value was 0.252% (inactive).

Take `CNc1ncnc2nc[nH]c12`: the “activity change, negative = cytotoxicity” value was 1.85% (inactive).

On to `CCCCC=O`, for which the “activity change, negative = cytotoxicity” value is 0.535% (inactive).

With `N#CC1(O)CCCCC1`, the “activity change, negative = cytotoxicity” value is 0.673% (inactive).

On to `COC(=O)c1ccc(C(=O)OC)c(C(=O)OC)c1`, for which the “activity change, negative = cytotoxicity” value was -7.16% (inactive).

For `CC(C)c1cccc(O)c1`, the “activity change, negative = cytotoxicity” value was -0.573% (inactive).

Turning to `Nc1nc2c(ncn2CCC(CO)CO)c(=O)[nH]1`, the “activity change, negative = cytotoxicity” value was 1.67% [at 35.3 µM] (inactive).

Take `CC(C)(C)OC(=O)N1C[C@@H](F)C[C@H]1C(=O)O`: the “activity change, negative = cytotoxicity” value is 0.135% (inactive).

Regarding `COc1ccc(COC=O)cc1`, the “activity change, negative = cytotoxicity” value was 0.527% (inactive).

For `CC(C)(C)C(=O)/C=C/c1ccc(Cl)cc1`, the “activity change, negative = cytotoxicity” value is 0.353% (inactive).

As to `Nc1ccc2cc(S(=O)(=O)O)ccc2c1`, the “activity change, negative = cytotoxicity” value was 2.27% (inactive).

As for `C[C@H]1O[C@@H](n2cc(F)c(=O)[nH]c2=O)[C@H](O)[C@@H]1O`, the “activity change, negative = cytotoxicity” value is -0.85% [at 35.3 µM] (inactive).

For `O=C(O)CCNC(=O)c1ccc(N=Nc2ccc(O)c(C(=O)O)c2)cc1`, the “activity change, negative = cytotoxicity” value was -0.6% [at 35.3 µM] (inactive).

In the case of `CCCC(=O)O[C@]1(C(=O)CCl)[C@@H](C)C[C@H]2[C@@H]3CCC4=CC(=O)C=C[C@]4(C)[C@@]3(F)C(=O)C[C@@]21C`, the “activity change, negative = cytotoxicity” value is -20.5% [at 35.3 µM] (inactive).

As to `CCN1CCN(c2cc3c(cc2F)c(=O)c(C(=O)O)cn3C2CC2)CC1`, the “activity change, negative = cytotoxicity” value is 4.56% [at 35.3 µM] (inactive).

For the compound `CC1(C)SC(C)(C)SC(C)(C)S1`, the “activity change, negative = cytotoxicity” value is 1.53% (inactive).

Take `CC1=CC(C)C(C=O)C(C)C1` (stereo not given): the “activity change, negative = cytotoxicity” value is -0.181% (inactive).

Consider `CN(C)CCOC(c1ccc(Cl)cc1)c1ccccn1` (stereo not given), for which the “activity change, negative = cytotoxicity” value is 4.18% [at 35.3 µM] (inactive).

For `COc1ccc(N=[N+]([O-])c2ccc(OC)cc2)cc1`, the “activity change, negative = cytotoxicity” value is -5.65% (inactive).

As for `CCCC(C)CO` (stereo not given), the “activity change, negative = cytotoxicity” value is 0.253% (inactive).

Regarding `CC(C)COC(=O)C(C)C`, the “activity change, negative = cytotoxicity” value was 1.41% (inactive).
